# From PubChem BioAssay AID489017 (The Scripps Research Institute Molecular Screening Center, 2010)
# A number with no mark means an inactive call. No rule for the calls is given here.
# System: Imidazoline I2 Central
# Assay: off-target binding and CYP450 inhibition panel, profiling panel, selectivity assay for S1P4 antagonist project, biochemical, Ricerca HitProfilingScreen (AID 489017)
# Details: Ricerca receptor/enzyme binding panel plus CYP450, at 10 µM, active compounds read high
smiles,measurement,value
CCc1cccc(CC)c1NC(=O)c1ccc(-c2cc(Cl)ccc2Cl)o1,inhibition,8%
